Results taken from PMC5540273 (PLoS ONE, 2017).

tested on: TGFBR1
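Further: kd values determined as follow-up on hits from a single-replicate KINOMEscan panel screen.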

Compound	Kd
c1ccc(-c2n[nH]cc2-c2ccnc3ccccc23)nc1 [GW271431]	110 nM
N#Cc1ccc(-c2cc(-c3c[nH]nc3-c3ccccn3)ccn2)cc1 [GW693028]	150 nM
O=C(c1ccc(-c2cc(-c3c[nH]nc3-c3ccccn3)ccn2)cc1)N1CCOCC1 [GW812171]	180 nM

tested on: T1, VPS34
T1 construct: gene PIK3C3

Compound	Kd
O=c1cc(N2CCOCC2)nc2n(Cc3cccc4ccccc34)ccn12 [GSK2333389]	60 nM
N#Cc1c(N2CCOCC2)sc(-c2ccn[nH]2)c1-c1ccc(Cl)cc1	58 nM
Cc1cccc(Cn2ccn3c(=O)cc(N4CCOCC4)nc23)c1 [GSK2297542]	75 nM
O=c1cc(N2CCOCC2)nc2n(Cc3cccc(F)c3)ccn12 [GSK2297430]	33 nM
O=c1cc(N2CCOCC2)nc2n(Cc3cccc(C(F)(F)F)c3)ccn12 [GSK2297543]	130 nM
Cc1cn2c(=O)cc(N3CCOCC3)nc2n1Cc1cccc(Cl)c1Cl [GSK2334006]	2.2 nM
NS(=O)(=O)c1cccc(-c2ccc3ncc(N4CCOCC4)nc3c2)c1 [GSK1535721]	> 10000 nM
O=c1cc(N2CCOCC2)nc2n(Cc3cccc(Cl)c3Cl)c(C3CC3)nn12 [GSK2358994]	0.39 nM

tested on: VRK2

Compound	Kd
CC(C)(C)n1cnc2c(N)ncnc21 [SKF-97359]	> 10000 nM
COc1ccc(Nc2nccc(N3CCC(NC(=O)Nc4cccc(C(C)=O)c4)C3)n2)cc1 (centres unmarked) [GSK1379731]	> 10000 nM
CN(C(=O)c1ccc(-c2cc(-c3c[nH]nc3-c3ccccn3)ccn2)cc1)C1CCOCC1 [GW810083]	> 10000 nM
